From PubChem
KLK7 zymogen act: activators of human kallikrein-7 zymogen; P49862; activation, % at 7 µM; 370,000 tested, 0.9% active; purified proKLK7, EDANS-DABCYL substrate fluorescence; 100% is mature enzyme control, 0% vehicle; AID 652039;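 active = activation above the mean of all tested compounds plus 3 SD, computed per campaign excluding outliers beyond control limits, cut at about 13% in these data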
Target sequence (P49862 whole entry, looked up): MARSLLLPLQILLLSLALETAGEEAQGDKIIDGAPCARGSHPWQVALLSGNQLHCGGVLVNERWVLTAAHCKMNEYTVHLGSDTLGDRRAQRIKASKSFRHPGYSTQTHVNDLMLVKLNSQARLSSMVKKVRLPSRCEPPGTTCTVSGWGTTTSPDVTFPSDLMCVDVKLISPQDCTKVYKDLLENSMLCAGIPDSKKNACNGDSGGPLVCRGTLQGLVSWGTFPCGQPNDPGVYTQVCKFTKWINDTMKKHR
rCAG binder: binds r(CAG) RNA repeats; r(CAG) RNA repeat, TO-PRO-1 dye displacement fluorescence; inhibition, % at 3 µM; 370,000 tested, 1.3% active;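 active = inhibition above the plate cutoff, the mean of all test compounds on that plate plus 3 SD, cut at about 35% in these data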;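 also: 0% = DMSO alone and 100% = 100 µM mitoxantrone as full dye displacement; higher means more dye released from RNA so lower well fluorescence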
ADAM17 inh: inhibits human ADAM17. inhibition, % at 6.95 µM. recombinant ADAM17, EDANS/DABCYL FRET peptide cleavage. 370,000 tested, 0.83% active. P78536;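 active = inhibition above the mean of compounds lying between control limits plus 3 SD, set per campaign, cut at about 8.5% in these data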;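 also: 0% = DMSO-only wells as the low control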
ADAM10 inh: inhibitors of human ADAM10 | O14672 | recombinant ADAM10, EDANS/DABCYL FRET peptide cleavage, 3 h | inhibition, % at 7 µM | 370,000 tested, 0.62% active;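 active = inhibition above a per-campaign cutoff equal to the mean of compounds falling between control-based bounds plus 3 SD, cut at about 20% in these data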;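 also: 0% = DMSO wells while the 100% control is not disclosed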
MPTP inh: permeability transition pore inhibition; 360,000 tested, 1.4% active; isolated mouse mitochondria, Ca2+ swelling absorbance, 30 min; inhibition, % at 10 µM;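 active = inhibition of 50% or more, scaled per plate between neutral and stimulator controls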;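 also: 0% = DMSO wells given calcium and 100% = 1 mM EGTA wells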
DSG3 Ab inh: human desmoglein-3 autoantibody binding inhibition. P32926. DSG3-coupled beads, scFv-anti-DSG3-GFP binding, flow cytometry; hits give low values. binding (percent of control), % at 10 µM. 310,000 tested, 0.48% active;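 active = binding more than 3 SD below its plate's average and above zero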;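 also: hits lower antibody fragment binding to DSG3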
MPTP counter: mitochondrial membrane potential, counter-screen. shares compounds with MPTP inh. 5,000 tested, 78% active. isolated mitochondria, Rhodamine 123 fluorescence. AID 624504. inhibition, % at 10 µM; in the data active = inhibition above about 22%;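 also: 0% = DMSO vehicle and 100% = positive control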
MPTP swell DR: dose response confirmation of mitochondrial permeability transition pore inhibitors | IC50, µM | shares compounds with MPTP inh | 780 tested, 58% active | isolated mitochondria swelling, absorbance | AID 651561; in the data active = IC50 below about 20 µM
MPTP counter DR: MPTP inhibitor counter-screen activity, dose response; shares compounds with MPTP inh; isolated mitochondria counterscreen, fluorescence read-out; IC50, µM; 780 tested, 49% active; in the data active = IC50 below about 80 µM
* = called active by the depositor. Hits are enriched below; roughly 4.7% of the tested compounds scored in any of these assays.

What do the screens show for `COC(=O)[C@]12CCCCC=C1N(Cc1cccc3ccccc13)C(=O)[C@H](CC(=O)N1CCCCC1)C2`?
KLK7 zymogen act: 0.7; rCAG binder: 3.0; ADAM17 inh: 1.8; ADAM10 inh: 6.8; MPTP inh: -1.2

Results for N#CC(c1ccc(Cl)cc1)c1ccc2c(C(F)(F)F)cc(C(F)(F)F)nc2n1 (centres undefined) ?
KLK7 zymogen act: -0.3; rCAG binder: 3.9; ADAM17 inh: 1.5; ADAM10 inh: -3.1; MPTP inh: 87.2*; DSG3 Ab inh: 104.8; MPTP counter: 108.0*

How did c1ccc(COc2ccc(OCCCCN3CCCCC3)cc2)cc1 do in these assays?
KLK7 zymogen act: -0.7; rCAG binder: 0.6; ADAM17 inh: -0.3; ADAM10 inh: -0.5; MPTP inh: 74.1*; DSG3 Ab inh: 116.1; MPTP counter: -0.5; MPTP swell DR: 6.71*; MPTP counter DR: 19.4*

How did COC(=O)C1=C(C)N(Cc2ccc(C(F)(F)F)cc2)C(=NCc2cccc(C(F)(F)F)c2)NC1c1ccccc1C(F)(F)F (centres undefined) do in these assays?
KLK7 zymogen act: -0.5; rCAG binder: 2.6; ADAM17 inh: 0.1; ADAM10 inh: -1.0

What do the screens show for `O=C(NCc1ccc2c(c1)OCO2)c1cc(-c2cc(Cl)ccc2O)n[nH]1`?
KLK7 zymogen act: -0.4; rCAG binder: 14.5; ADAM17 inh: -0.6; ADAM10 inh: 1.5; MPTP inh: 64.3*; DSG3 Ab inh: 89.0; MPTP counter: 61.5*

Results for CCOC(=O)[C@@H]1[C@H]2COc3ccccc3[C@H]2N2C(=O)N(c3cccc(Cl)c3)C(=O)[C@@]12C ?
MPTP inh: 0.1; DSG3 Ab inh: 105.8

How did CC(C)(C)NCC(O)COc1ccccc1C1CCCC1 (centres undefined) do in these assays?
KLK7 zymogen act: 0.2; rCAG binder: 9.9; ADAM17 inh: -3.6; ADAM10 inh: 0.8; MPTP inh: 95.1*; DSG3 Ab inh: 97.1; MPTP counter: -10.0; MPTP swell DR: 6.79*; MPTP counter DR: 55.6*

Results for COc1ccccc1NC(=O)c1nnn(Cc2ccccc2)c1NC(=O)C(F)(F)F ?
KLK7 zymogen act: 1.2; rCAG binder: 0.0; ADAM17 inh: 3.5; ADAM10 inh: 0.7; MPTP inh: 73.7*; DSG3 Ab inh: 108.9; MPTP counter: 73.2*

What do the screens show for `CC(=O)c1sc(C(C)(C)C)cc1NC(=O)CCC(=O)O`?
KLK7 zymogen act: 0.1; rCAG binder: -1.0; ADAM17 inh: -2.3; ADAM10 inh: -7.6; MPTP inh: 3.6; DSG3 Ab inh: 112.1

Results for O=C(Nc1ccc(Oc2ccccc2)cc1)c1cnc2n(c1=O)CCS2 ?
KLK7 zymogen act: 0.4; rCAG binder: 2.0; ADAM17 inh: 5.2; ADAM10 inh: -6.5; MPTP inh: 92.2*; DSG3 Ab inh: 98.3; MPTP counter: 61.4*

Results for COC(=O)c1cccc(NS(=O)(=O)c2ccc(OC)c(OC)c2)c1C ?
KLK7 zymogen act: 0.2; rCAG binder: -3.1; ADAM17 inh: -3.7; ADAM10 inh: 3.5; MPTP inh: 55.5*; DSG3 Ab inh: 96.9; MPTP counter: 20.7*

Results for COc1ccc(C=CC(=O)c2ccc(OCc3ccccc3)c(OC)c2)cc1OC ?
KLK7 zymogen act: -7.1; rCAG binder: 10.9; ADAM17 inh: -8.4; ADAM10 inh: -33.3; MPTP inh: -0.8; DSG3 Ab inh: 103.2

How did CN1CCN(c2ccccc2NC(=O)c2ccc(OCc3ccccc3)cc2)CC1 do in these assays?
KLK7 zymogen act: 0.2; rCAG binder: -6.5; ADAM17 inh: -2.5; ADAM10 inh: 0.0; MPTP inh: 78.0*; DSG3 Ab inh: 104.9; MPTP counter: -10.3; MPTP swell DR: 9.43*; MPTP counter DR: >80

What do the screens show for `COc1ccc(NC(=S)NNC(=S)Nc2cccc(C(F)(F)F)c2)cc1`?
KLK7 zymogen act: -0.1; rCAG binder: 17.1; ADAM17 inh: 7.7; ADAM10 inh: 19.7; MPTP inh: 68.6*; DSG3 Ab inh: 97.6; MPTP counter: 72.0*

What do the screens show for `CCc1ccc(C(C)NC(=O)c2ccc(F)cc2)cc1` (centres undefined)?
KLK7 zymogen act: 0.2; rCAG binder: 1.2; ADAM17 inh: 3.0; ADAM10 inh: -9.1; MPTP inh: -1.0; DSG3 Ab inh: 109.1

What do the screens show for `CC(C)(C)c1ccc(C#C[C@@H]2C=C[C@H](O)[C@@H](COC(=O)Nc3ccccc3)O2)cc1`?
KLK7 zymogen act: 1.0; rCAG binder: 8.5; ADAM17 inh: 3.9; ADAM10 inh: 8.3

Results for COC(=O)c1ccc(C2N=C(c3cccs3)CC(c3ccccc3O)N2)cc1 (centres undefined) ?
KLK7 zymogen act: -0.7; rCAG binder: 25.5; ADAM17 inh: -28.9; ADAM10 inh: -62.1; MPTP inh: 51.8*; DSG3 Ab inh: 119.5; MPTP counter: 88.2*

Results for CCSC1=NSC2=NC(=O)/C(=C\c3coc4ccccc4c3=O)C(=N)N12 ?
KLK7 zymogen act: -2.3; rCAG binder: -7.9; ADAM17 inh: -22.7; ADAM10 inh: -71.2; MPTP inh: 101.0*; MPTP counter: 74.1*

What do the screens show for `CCOc1ccc(-c2cnc(NCc3cccc4ccccc34)n2CCOC)cc1`?
KLK7 zymogen act: -0.2; rCAG binder: -0.9; ADAM17 inh: 0.2; ADAM10 inh: 4.1; MPTP inh: 88.9*; DSG3 Ab inh: 114.6; MPTP counter: 97.2*

What do the screens show for `O=C(CSc1nc(-c2ccccc2)nn1C(=O)c1ccccc1)Nc1cccc([N+](=O)[O-])c1`?
KLK7 zymogen act: 0.4; rCAG binder: 11.7; ADAM17 inh: 2.0; ADAM10 inh: 3.5; MPTP inh: 50.5*; DSG3 Ab inh: 108.7; MPTP counter: 47.2*

What do the screens show for `COC(=O)c1ccc(NC(=S)NC2CCCCC2)cc1`?
KLK7 zymogen act: 0.2; rCAG binder: -2.0; ADAM17 inh: 0.7; ADAM10 inh: 4.1; MPTP inh: 90.1*; DSG3 Ab inh: 99.7; MPTP counter: 79.5*

How did O=C(NCc1ccc(Cl)cc1Cl)Nc1ccccc1 do in these assays?
KLK7 zymogen act: -0.2; rCAG binder: 0.0; ADAM17 inh: 3.5; ADAM10 inh: -2.1; MPTP inh: 79.9*; DSG3 Ab inh: 110.1; MPTP counter: 94.5*

How did CCC1CCCCN1S(=O)(=O)c1ccc(NC(=O)c2ccncc2)cc1 (centres undefined) do in these assays?
KLK7 zymogen act: -0.3; rCAG binder: -2.9; ADAM17 inh: -3.6; ADAM10 inh: 7.0; MPTP inh: 74.9*; DSG3 Ab inh: 102.3; MPTP counter: 88.8*

Results for O=C1/C(=C/c2ccc(O)c(O)c2)SC(=S)N1Nc1ccccc1 ?
MPTP inh: 100.9*; DSG3 Ab inh: 94.5; MPTP counter: 55.8*
